A short description of assay [1]: Human pregnane X receptor (PXR) small molecule agonists, qHTS cell viability counter screen (AID 1346977). Note: nearly all actives have a fitted effect of over 50% in size. The method in brief:
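After a 5hr pre-incubation, PXR-Luc HepG2 cells received compounds plus positive control in DMSO and were kept 24hr at 37C. Cell viability was quantified by fluorescence from CellTiter-Fluor added for the final hour.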
A general note: Quantitative high-throughput screening tests each substance at several concentrations.

Assay [2] is described as follows: Caspase-3/7 induction in HepG2 cells by small molecules, qHTS assay (AID 1346978). Note: nearly all actives have a fitted effect of over 15% in size. A digest of the protocol: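 Wild-type HepG2 cells, 2,000/well, settled 5 hr at 37 C and 5% CO2, then compound-treated for 17 hr; caspase-3/7 activity read by luminescent Caspase-Glo 3/7 after 30 min at room temperature.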
Assay [3] is described as follows: Caspase-3/7 induction in CHO-K1 cells by small molecules, qHTS cell viability counter screen (AID 1346979). Note: nearly all actives have a fitted effect of over 35% in size. A digest of the protocol: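 Multiplexed with Caspase-Glo 3/7 in CHO-K1 cells, this counter screen added CellTiter-Fluor after 16hr of compound exposure and recorded fluorescence 1hr later.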
Assay [4] can be described thus: Caspase-3/7 induction in HepG2 cells by small molecules, qHTS cell viability counter screen (AID 1346981). Note: series mostly up to about 92 µM; nearly all actives have a fitted effect of over 30% in size. A digest of the protocol:
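Cell viability is measured as a cytotoxicity counter screen alongside the Caspase-Glo 3/7 readout in identical wells. Wild-type HepG2 cells are treated with test compounds for 16 hr at 37 C before CellTiter-Fluor addition and a 1-hr incubation.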

The target of assay [5] is Nuclear receptor subfamily 1 group I member 2 (Homo sapiens) (UniProt O75469). The assay can be described thus: Human pregnane X receptor (PXR) small molecule agonists, qHTS assay (AID 1346982). Note: nearly all actives have a fitted effect of over 35% in size. The method in brief: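 Cells: HepG2 stably carrying PXR-Luc. Medium held 5% charcoal-stripped FBS. Compounds in DMSO added after 5 hr plating, incubated 24 hr, then luminescence quantified with ONE-Glo.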

Assay [6] concerns the target Cytochrome P450 2D6 (Homo sapiens) (UniProt P10635). The assay can be described thus: Cytochrome P450 Family 2 Subfamily D Member 6 (CYP2D6) small molecule antagonists: luciferase reporter qHTS assay (AID 1671196). Note: nearly all actives have a fitted effect of over 50% in size. Note: potency is the fitted concentration of half-maximal effect. The method in brief:
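Enzyme and proluciferin substrate were first combined with test chemical for 10 min at room temperature. Adding NADPH regeneration solution started a 1 h reaction, stopped with luciferin detection reagent and read by luminescence 20 min later.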
A general note: A reporter such as luciferase makes a cellular process visible.

The target in assay [7] is Cytochrome P450 2C19 (Homo sapiens) (UniProt P33261). Kind of assay: Cytochrome P450 Family 2 Subfamily C Member 19 (CYP2C19) small molecule antagonists: luciferase reporter qHTS assay (AID 1671197). Note: nearly all actives have a fitted effect of over 65% in size. Note: potency is the fitted concentration of half-maximal effect. A digest of the protocol: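 Light output is proportional to CYP2C19 activity: proluciferin substrate is converted to luciferin, then detected by a luciferin detection reagent that also stops the 1 h, 37C NADPH-driven reaction. Ketoconazole serves as positive control.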

The target in assay [8] is Cytochrome P450 2C9 (Homo sapiens) (UniProt P11712). Kind of assay: Cytochrome P450 Family 2 Subfamily C Member 9 (CYP2C9) small molecule antagonists: luciferase reporter qHTS assay (AID 1671198). Note: nearly all actives have a fitted effect of over 50% in size. Note: potency is the fitted concentration of half-maximal effect. A digest of the protocol: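 P450-Glo proluciferin substrate with CYP2C9 enzyme; 10 min RT preincubation, then NADPH regeneration 1 h at 37C; luciferin detection reagent 20 min RT, luminescence in relative luminescence units.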

Assay [9] deals with Cytochrome P450 1A2 (Homo sapiens) (UniProt P05177). The assay can be described thus: Cytochrome P450 Family 1 Subfamily A Member 2 (CYP1A2) small molecule antagonists: luciferase reporter qHTS assay (AID 1671199). Note: nearly all actives have a fitted effect of over 50% in size. Note: potency is the fitted concentration of half-maximal effect. A digest of the protocol: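 Compounds were incubated with CYP1A2 and a luminogenic proluciferin substrate for 10 min at room temperature before the reaction was started with NADPH regeneration solution. After 1 h, detection reagent was added and light output, proportional to CYP activity, was recorded.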

For assay [10], the target named is Voltage-gated inwardly rectifying potassium channel KCNH2 (Homo sapiens) (UniProt Q12809). Kind of assay: Human Ether-a-go-go-Related Gene (hERG) channel small molecule antagonists: fluorescence cell-based qHTS assay (AID 1671200). A digest of the protocol:
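Cell line hERG-U2OS; dye FluxOR II, 1 h RT dark; Tl+ stimulus; ex 480/em 540 nm, read each second for 2 min.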
(Block of hERG is tested as a sign of cardiac risk.)

The target of assay [11] is Cytochrome P450 3A4 (Homo sapiens) (UniProt P08684). The assay can be described thus: Cytochrome P450 Family 3 Subfamily A Member 4 (CYP3A4) small molecule antagonists: luciferase reporter qHTS assay (AID 1671201). Note: nearly all actives have a fitted effect of over 50% in size. Note: potency is the fitted concentration of half-maximal effect. The method in brief:
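Room-temperature assay throughout: 10 min compound–enzyme/substrate preincubation, 1 h reaction after NADPH regeneration solution, 20 min detection. Luciferin formed from proluciferin substrate is quantified by luminescence.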

Assay [12] can be described thus: Caspase-3/7 induction in CHO-K1 cells by small molecules, qHTS assay (AID 1346980). Note: nearly all actives have a fitted effect of over 15% in size. A digest of the protocol:
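Wild-type CHO-K1 cells exposed to compounds for 17hr at 37 C, 5% CO2. Caspase-3/7 activity then measured by Caspase-Glo 3/7 luminescence after 30min at room temperature.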

For assay [13], the target named is Nuclear receptor subfamily 1 group I member 2 (Rattus norvegicus) (UniProt Q9R1A7). Kind of assay: Rat pregnane X receptor (rPXR) activation by small molecules, qHTS assay (AID 1346983). Note: nearly all actives have a fitted effect of over 20% in size. The settings on record: rPXR luciferase reporter cells, One-Glo luminescence, 24 h; stronger effect = higher value. A digest of the protocol:
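Cell-based rPXR activation assay: rPXR cells, 2,000 per well, rested 5hr at 37 C, then exposed to compounds in DMSO for 24 hr at 37 C. Luciferase activity read by One-Glo luminescence after 30 min at room temperature.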

Assay [14] has as its target Nuclear receptor subfamily 1 group I member 2 (Homo sapiens) (UniProt O75469). The assay can be described thus: CYP3A4 induction through human pregnane X receptor (PXR) by small molecules, qHTS assay (AID 1346984). Note: nearly all actives have a fitted effect of over 40% in size. The method in brief: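 Quantitative HTS in DPX-2 cells, i.e. HepG2 transfected with PXR response element and CYP3A4-promoter luciferase. Compounds in DMSO incubated 24hr at 37C; then P450-Glo CYP3A4 substrate, 3uM final, 3hr; One-Glo luminescence.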

Assay [15] shares this target. The assay can be described thus: Human pregnane X receptor (PXR) activation by small molecules, qHTS assay (AID 1346985). Note: nearly all actives have a fitted effect of over 40% in size. A digest of the protocol: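 DPX-2 cells (HepG2 co-transfected with a PXR response element and a CYP3A4-promoter luciferase construct) were seeded at 2,000 per well, rested 5 hr at 37C, then exposed to DMSO-dissolved compounds for 24 hr. Activation was read as luciferase luminescence.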

Several values for one entry are separate records, joined by “and”; a condition that tells them apart may be missing. Equal values may be shown once. Results filed as inconclusive are left out. A structure can be active in one record and inactive in another. Activity calls are given as the source filed them. Calls come from the whole dose curve; as a rule, active = well fitted curve in the direction sought with a large enough effect in the repeat runs; inconclusive = weak or mixed curves; inactive = no such curve, though single readings can be large; an effect the other way counts as inactive or inconclusive.
% is set by controls: 0 for no effect and ±100 for the full control effect.

Chain of Nuclear receptor subfamily 1 group I member 2 (Homo sapiens) (O75469 whole entry, looked up): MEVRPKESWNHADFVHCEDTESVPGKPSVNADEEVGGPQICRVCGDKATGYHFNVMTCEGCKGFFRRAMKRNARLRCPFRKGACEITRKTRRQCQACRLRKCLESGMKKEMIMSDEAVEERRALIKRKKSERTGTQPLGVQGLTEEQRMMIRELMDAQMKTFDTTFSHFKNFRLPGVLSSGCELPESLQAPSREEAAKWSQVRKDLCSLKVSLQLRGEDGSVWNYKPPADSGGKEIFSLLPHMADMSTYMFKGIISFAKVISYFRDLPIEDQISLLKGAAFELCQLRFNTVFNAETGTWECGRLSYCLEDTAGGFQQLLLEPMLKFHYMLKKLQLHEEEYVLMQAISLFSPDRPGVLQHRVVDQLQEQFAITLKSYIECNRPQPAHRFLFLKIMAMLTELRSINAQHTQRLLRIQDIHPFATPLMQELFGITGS
Chain of Cytochrome P450 1A2 (Homo sapiens) (P05177 whole entry, looked up): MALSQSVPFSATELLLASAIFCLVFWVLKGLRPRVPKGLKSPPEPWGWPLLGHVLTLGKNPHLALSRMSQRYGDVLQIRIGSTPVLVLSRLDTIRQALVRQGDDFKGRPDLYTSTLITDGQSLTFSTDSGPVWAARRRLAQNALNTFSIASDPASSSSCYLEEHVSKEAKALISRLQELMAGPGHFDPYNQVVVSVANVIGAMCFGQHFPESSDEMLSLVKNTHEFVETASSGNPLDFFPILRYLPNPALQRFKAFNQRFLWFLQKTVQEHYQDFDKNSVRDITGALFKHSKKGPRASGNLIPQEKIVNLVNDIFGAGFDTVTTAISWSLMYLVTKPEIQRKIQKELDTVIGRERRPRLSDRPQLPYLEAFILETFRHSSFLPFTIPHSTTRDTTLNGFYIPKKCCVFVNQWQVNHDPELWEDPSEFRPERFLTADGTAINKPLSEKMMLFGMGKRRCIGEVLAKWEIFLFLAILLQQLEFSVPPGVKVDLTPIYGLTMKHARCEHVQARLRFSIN
Chain of Cytochrome P450 2D6 (Homo sapiens) (P10635 whole entry, looked up): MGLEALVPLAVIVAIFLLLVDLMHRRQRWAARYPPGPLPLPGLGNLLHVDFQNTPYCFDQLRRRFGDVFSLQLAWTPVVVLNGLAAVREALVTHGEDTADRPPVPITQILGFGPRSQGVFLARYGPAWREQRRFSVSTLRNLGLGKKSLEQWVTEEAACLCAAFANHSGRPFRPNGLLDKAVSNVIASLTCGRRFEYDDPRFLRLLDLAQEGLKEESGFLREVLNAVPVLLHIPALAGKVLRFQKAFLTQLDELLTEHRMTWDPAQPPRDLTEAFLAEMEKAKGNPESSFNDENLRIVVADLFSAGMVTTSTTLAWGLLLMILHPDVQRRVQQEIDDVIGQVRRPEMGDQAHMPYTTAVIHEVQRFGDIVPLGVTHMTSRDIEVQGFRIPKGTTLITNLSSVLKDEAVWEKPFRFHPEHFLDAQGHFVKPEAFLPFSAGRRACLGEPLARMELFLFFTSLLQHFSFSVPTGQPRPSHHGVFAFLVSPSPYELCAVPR
Chain of Cytochrome P450 2C19 (Homo sapiens) (P33261 whole entry, looked up): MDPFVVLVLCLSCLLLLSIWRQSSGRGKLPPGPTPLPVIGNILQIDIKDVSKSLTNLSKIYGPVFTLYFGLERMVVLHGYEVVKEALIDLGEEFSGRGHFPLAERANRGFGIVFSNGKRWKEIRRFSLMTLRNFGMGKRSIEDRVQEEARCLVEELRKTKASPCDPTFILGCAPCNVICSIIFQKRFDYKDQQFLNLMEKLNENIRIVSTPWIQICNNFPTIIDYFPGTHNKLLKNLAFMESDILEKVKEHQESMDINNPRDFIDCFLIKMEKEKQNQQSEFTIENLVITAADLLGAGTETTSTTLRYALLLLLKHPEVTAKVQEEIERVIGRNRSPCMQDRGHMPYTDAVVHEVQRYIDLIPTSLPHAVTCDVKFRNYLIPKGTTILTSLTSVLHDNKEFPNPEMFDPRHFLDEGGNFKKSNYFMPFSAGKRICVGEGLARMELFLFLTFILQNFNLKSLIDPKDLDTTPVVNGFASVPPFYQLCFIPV
Chain of Voltage-gated inwardly rectifying potassium channel KCNH2 (Homo sapiens) (Q12809 whole entry, looked up): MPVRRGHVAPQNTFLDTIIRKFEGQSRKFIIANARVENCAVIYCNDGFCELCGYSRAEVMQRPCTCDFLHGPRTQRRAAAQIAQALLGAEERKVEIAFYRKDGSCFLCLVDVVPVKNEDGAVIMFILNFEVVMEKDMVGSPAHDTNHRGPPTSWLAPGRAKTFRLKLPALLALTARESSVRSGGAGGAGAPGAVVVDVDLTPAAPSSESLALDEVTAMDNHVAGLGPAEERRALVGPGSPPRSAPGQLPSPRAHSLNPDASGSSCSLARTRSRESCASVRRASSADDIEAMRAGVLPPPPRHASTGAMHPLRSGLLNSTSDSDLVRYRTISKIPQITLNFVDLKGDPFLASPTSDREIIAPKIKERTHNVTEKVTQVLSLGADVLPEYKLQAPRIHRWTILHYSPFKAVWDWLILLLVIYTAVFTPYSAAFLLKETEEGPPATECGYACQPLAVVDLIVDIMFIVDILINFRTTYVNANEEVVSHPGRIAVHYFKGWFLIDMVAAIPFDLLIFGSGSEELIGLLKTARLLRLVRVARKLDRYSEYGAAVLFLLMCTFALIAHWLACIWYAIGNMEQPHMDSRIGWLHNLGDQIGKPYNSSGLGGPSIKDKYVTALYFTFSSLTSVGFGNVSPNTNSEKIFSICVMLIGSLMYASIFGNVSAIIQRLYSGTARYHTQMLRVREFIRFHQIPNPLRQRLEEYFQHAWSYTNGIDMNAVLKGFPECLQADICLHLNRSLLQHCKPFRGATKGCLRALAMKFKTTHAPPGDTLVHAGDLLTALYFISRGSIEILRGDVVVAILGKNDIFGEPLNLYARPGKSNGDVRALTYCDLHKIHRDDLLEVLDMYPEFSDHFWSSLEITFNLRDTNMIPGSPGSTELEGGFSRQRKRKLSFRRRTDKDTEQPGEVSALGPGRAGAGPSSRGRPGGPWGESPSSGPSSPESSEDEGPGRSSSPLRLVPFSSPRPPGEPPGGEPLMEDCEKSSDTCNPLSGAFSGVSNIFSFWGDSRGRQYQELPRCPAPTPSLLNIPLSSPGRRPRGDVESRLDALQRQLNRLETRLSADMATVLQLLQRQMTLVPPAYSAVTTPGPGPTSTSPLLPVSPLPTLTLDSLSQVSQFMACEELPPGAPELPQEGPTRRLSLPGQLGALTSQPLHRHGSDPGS
Chain of Cytochrome P450 2C9 (Homo sapiens) (P11712 whole entry, looked up): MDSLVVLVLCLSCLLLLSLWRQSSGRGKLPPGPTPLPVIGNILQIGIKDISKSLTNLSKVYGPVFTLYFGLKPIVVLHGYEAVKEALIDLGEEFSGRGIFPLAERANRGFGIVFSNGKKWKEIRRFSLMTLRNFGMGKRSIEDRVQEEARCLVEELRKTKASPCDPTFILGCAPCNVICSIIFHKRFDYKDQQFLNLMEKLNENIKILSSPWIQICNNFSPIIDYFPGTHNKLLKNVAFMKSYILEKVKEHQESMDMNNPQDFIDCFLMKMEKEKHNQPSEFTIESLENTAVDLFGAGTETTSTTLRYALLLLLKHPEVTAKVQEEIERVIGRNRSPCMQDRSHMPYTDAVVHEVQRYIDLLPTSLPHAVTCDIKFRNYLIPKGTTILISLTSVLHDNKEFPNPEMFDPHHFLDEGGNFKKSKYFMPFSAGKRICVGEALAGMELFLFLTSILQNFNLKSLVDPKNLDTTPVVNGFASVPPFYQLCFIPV
Chain of Cytochrome P450 3A4 (Homo sapiens) (P08684 whole entry, looked up): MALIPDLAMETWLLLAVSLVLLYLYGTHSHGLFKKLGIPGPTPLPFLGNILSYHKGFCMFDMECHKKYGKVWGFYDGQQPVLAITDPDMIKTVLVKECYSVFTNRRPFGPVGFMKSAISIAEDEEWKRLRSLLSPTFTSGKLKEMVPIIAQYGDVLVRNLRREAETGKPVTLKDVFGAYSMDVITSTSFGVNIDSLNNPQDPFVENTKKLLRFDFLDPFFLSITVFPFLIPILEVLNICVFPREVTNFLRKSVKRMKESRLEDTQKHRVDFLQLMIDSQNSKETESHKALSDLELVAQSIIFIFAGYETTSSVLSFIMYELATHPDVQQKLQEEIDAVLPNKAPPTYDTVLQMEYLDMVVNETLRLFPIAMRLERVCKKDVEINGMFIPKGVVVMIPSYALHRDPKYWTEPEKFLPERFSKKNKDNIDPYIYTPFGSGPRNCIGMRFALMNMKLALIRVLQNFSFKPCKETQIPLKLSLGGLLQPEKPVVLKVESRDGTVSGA
Chain of Nuclear receptor subfamily 1 group I member 2 (Rattus norvegicus) (Q9R1A7 whole entry, looked up): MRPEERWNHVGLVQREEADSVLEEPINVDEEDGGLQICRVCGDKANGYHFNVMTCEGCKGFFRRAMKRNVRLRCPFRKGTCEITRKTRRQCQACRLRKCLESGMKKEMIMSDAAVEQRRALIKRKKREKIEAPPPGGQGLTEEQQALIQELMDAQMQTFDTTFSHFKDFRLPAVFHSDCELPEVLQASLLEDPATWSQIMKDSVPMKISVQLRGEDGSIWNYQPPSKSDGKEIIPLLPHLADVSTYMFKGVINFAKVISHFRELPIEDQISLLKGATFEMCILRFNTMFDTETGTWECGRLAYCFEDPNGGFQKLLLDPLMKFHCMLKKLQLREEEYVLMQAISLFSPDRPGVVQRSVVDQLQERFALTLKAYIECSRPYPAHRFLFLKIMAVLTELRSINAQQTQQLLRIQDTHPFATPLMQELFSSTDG

As to `CCCOC(=O)NCCCN(C)C`, the Potency entry in [1], in assay [2], in [3], in [4], in assay [5] and in assay [9] was “inactive” in each case. In addition, the Potency entry in assay [10] and in [11] was “inactive” in each case. The Potency entry in assay [6] is “inactive and 35.6 µM (active)”; in assay [7] it was 35.6 µM (active) and inactive; in [8] it was 63.3 µM (active) and inactive.
Consider `Cc1cccc(C)c1[N+](=O)[O-]`, for which the Potency result in [1], in assay [2], in assay [3], in assay [4], in assay [5] and in assay [6] was “inactive” each time. For the same compound, the Potency result in assay [7], in assay [8], in assay [9], in assay [10] and in [11] was “inactive” in each case.
As to `Nc1cccc(N)n1`, the Potency result in assay [1], in [2], in assay [3], in assay [4], in assay [5] and in assay [9] was “inactive” each time. Moreover, the Potency result in assay [10] and in assay [11] was “inactive” throughout. Also, the Potency in [7] is 39.9 µM (active).
For the compound `C=CC(=O)NCOCCCC`, the Potency entry in assay [1], in [2], in [3], in [4], in assay [5] and in [8] was “inactive” in each case. In addition, the Potency entry in assay [9], in assay [10] and in assay [11] was “inactive” in each case. Moreover, the Potency was 16.4 µM (active) and inactive in assay [6]; 46.2 µM (active) in [7].
Consider `COc1ccc(N)c(OC)c1`, for which the Potency entry in assay [2], in assay [3], in assay [12], in [4], in assay [5] and in assay [10] was “inactive” each time. The Potency is 1.53 µM (active) and 17.8 µM (active) in assay [6]; 15.3 µM (active) and 35.6 µM (active) in assay [7]; 15.3 µM (active) and 35.6 µM (active) in [8]; 39.9 µM (active) in assay [9]; 3.84 µM (active) and 11.3 µM (active) in assay [11].
For the compound `Clc1cccc(Cl)c1NC1=NCCN1`, the Potency result in [1], in assay [2], in [3], in assay [12], in assay [4] and in assay [10] was “inactive” each time.
Take `CCCCCCCC(=O)O`: the Potency result in assay [1], in assay [2], in [3], in [4], in assay [5] and in assay [14] was “inactive” each time. Further, the Potency entry in [6], in [8], in assay [9], in assay [10] and in assay [11] was “inactive” in each case. Also, in assay [13], the max activation is 0.66% (inactive). For the same compound, the outcome in [15] was inactive. The Potency in assay [7] was 38.5 µM (active) and inactive.
For `OC[C@H]1O[C@@H](Oc2ccc(O)cc2)[C@H](O)[C@@H](O)[C@@H]1O`, the Potency result in assay [2], in assay [3], in assay [12], in assay [4], in assay [5] and in assay [6] was “inactive” throughout. The Potency entry in [7], in [8], in [9], in assay [10] and in assay [11] was “inactive” each time. In addition, the max activation in [13] is -0.143% (inactive). In addition, the compound was classed as inactive in assay [15].
As for `COC(=O)CCCCC(=O)OC`, the Potency entry in [1], in assay [2], in [3], in [4], in assay [5] and in [6] was “inactive” throughout. Also, the Potency result in assay [7], in [8], in assay [9], in [10] and in assay [11] was “inactive” each time.

These data come from PubChem BioAssay (Tox21).
